High-throughput results deposited in PubChem by National Center for Advancing Translational Sciences (NCATS).
VP16 counter: Gal4-VP16 reporter inhibition counter-screen | Drosophila S2 Gal4-VP16 UAS-luciferase, luminescence, 20 h | Potency, µM (titrated, usually from 53.6 µM), without a hit: at the highest dose activity, negative = inhibition, actives largely listed as inhibitors | hit rate 3.5% among 310,000 | AID 2546;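 note: Gal4-VP16 expression switched on by copper sulfate through the metallothionein promoter; potency is the fitted concentration of half-maximal effect; nearly all actives have a fitted effect of over 50% in size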
TDP1 cell noCPT: qHTS for Inhibitors of human tyrosyl-DNA phosphodiesterase 1 (TDP1): qHTS in cells in absence of CPT; DT40 Tdp1-/- hTDP1 cells, no CPT, ATP luminescence, 48 h; Potency, µM (top dose mostly 46.2 µM), for the others: at the top dose activity change, negative = growth inhibition, most hits filed as inhibitors; hit rate 15% among 420,000; AID 686978, 2013; note: potency is the fitted concentration of half-maximal effect; nearly all actives have a fitted effect of over 55% in size
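Luminescent ATP content (CellTiter-Glo) served as the growth readout. Knockout chicken DT40 cells expressing human TDP1 were exposed to compounds without camptothecin for a minimum 48 hr at 37 °C.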
DT40 TDP1 CPT: DT40-hTDP1 cell growth loss with CPT. chicken DT40 Tdp1-/-;hTDP1 cells + 20 nM CPT, ATP luminescence, 48 h. AID 686979. hit rate 12% among 420,000. Potency, µM (titrated, usually from 46.2 µM), without a hit: at the highest dose activity change, negative = growth inhibition, most hits filed as inhibitors; note: potency is the fitted concentration of half-maximal effect; nearly all actives have a fitted effect of over 55% in size
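Chicken DT40 Tdp1-/- cells stably complemented with human TDP1 were seeded at 400 cells/well in medium containing 20 nM camptothecin, exposed to pin-transferred compounds, and grown at 37 °C for at least 48 hr. Viability was read as ATP luminescence.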
ELG1 repair inh: blocks ELG1-dependent DNA repair in HEK293T cells. HEK293T ELG1-luciferase reporter, luminescence, 16 h; DNA damage induced by 5-fluorouridine. Potency, µM (series often up to 46.1 µM), for inactives: at the highest dose activity change, negative = inhibition, usual class: inhibitors. hit rate 2.3% among 330,000. AID 504467; note: potency is the fitted concentration of half-maximal effect; nearly all actives have a fitted effect of over 55% in size
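Step one: seed 2,000 cells per well. Step two: pin-transfer compound or DMSO alongside 5-fluorouridine. Step three: incubate 16 hr, 37 °C, 5% CO2. Step four: add ONE-Glo, wait 30 min, read luminescence.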
IL1B secr inh: blocks inflammasome-driven IL-1 beta release; activity change, % at 57.5 µM; hit rate 4.7% among 360,000; THP-1 LPS/ATP IL-1B secretion, AlphaLISA, 16 h; stronger effect = lower value; in the data active = activity change below about -50%; inconclusive = mostly about -30% to -49%
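Secreted IL-1B measured by AlphaLISA bead assay after 16 h compound exposure of THP-1 cells; compounds (final up to 57.5 uM) added 1 h before LPS (250 ng/mL) and ATP (1.25 mM) stimulation; lower signal means less secretion.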
RORg inh: blocks mouse ROR gamma transcriptional activity | hit rate 5.4% among 310,000 | Drosophila S2 Gal4-RORgamma UAS-luciferase reporter, 20 h | P51450 | AID 2551 | Potency, µM (doses to about 53.6 µM), for the others: top-dose activity change, negative = inhibition, hits mostly inhibitors; note: potency is the fitted concentration of half-maximal effect; nearly all actives have a fitted effect of over 60% in size
Target sequence (P51450 whole entry, looked up, the tested form may be a part): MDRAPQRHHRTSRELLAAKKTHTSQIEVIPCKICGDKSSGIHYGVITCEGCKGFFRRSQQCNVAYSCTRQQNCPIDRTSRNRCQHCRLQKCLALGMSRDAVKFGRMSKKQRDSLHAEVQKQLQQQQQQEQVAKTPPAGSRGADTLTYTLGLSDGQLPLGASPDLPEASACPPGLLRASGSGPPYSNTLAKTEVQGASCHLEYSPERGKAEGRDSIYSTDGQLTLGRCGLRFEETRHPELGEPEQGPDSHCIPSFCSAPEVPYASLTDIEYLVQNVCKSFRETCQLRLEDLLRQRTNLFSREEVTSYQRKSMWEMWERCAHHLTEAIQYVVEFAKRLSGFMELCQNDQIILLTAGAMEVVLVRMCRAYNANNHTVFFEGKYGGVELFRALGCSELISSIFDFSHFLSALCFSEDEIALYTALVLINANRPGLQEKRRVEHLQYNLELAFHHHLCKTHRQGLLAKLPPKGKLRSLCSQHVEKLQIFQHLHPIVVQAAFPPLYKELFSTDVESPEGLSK
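Stable Schneider cell line, Gal4 DNA-binding domain fused to ROR gamma, UAS-luciferase. Cmpd 1 hr RT → CuSO4 700 uM final → 20 hr RT → luciferase reagent 10 min → luminescence.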
* marks the source's active call; other numbers are inactive results; i = inactive; ? = inconclusive; · = no result shown; [ ] = dose if it differs, or a comment. Hits are enriched below; roughly 21% of the tested compounds scored in any of these assays. Unless noted, calls come from the whole dose curve; as a rule, active = well fitted curve in the direction sought with a large enough effect; inconclusive = small, poorly fitted or top-dose-only effect, or another doubt; inactive = no such curve, though single readings can be large; an effect the other way counts as inactive or inconclusive. % is set by controls: 0 for no effect and ±100 for the full control effect.

SMILES | VP16 counter | TDP1 cell noCPT | DT40 TDP1 CPT | ELG1 repair inh | IL1B secr inh | RORg inh
COC(=O)c1ccc(NC(=O)CN(c2ccc3c(c2)OCO3)S(C)(=O)=O)cc1 | 7% | 3% | 4% | 2% | -5 | ?
O=C1OCC(c2ccc(Cl)s2)=C1c1ccccc1[N+](=O)[O-] | -8% | ? | 0% | ? | -65* | 3%
O=C(NCCN1CCOCC1)C1CC(=O)N(c2cccc(C(F)(F)F)c2)C1 (stereo unspecified) | · | 2% | 7% | 10% | 6 | ·
O=C(N/N=C/c1cn(-c2cccs2)nc1-c1ccccc1)c1ccccc1Br | 6.3µM* | 23µM* | 23µM* | ? | ? | 5.6µM*
Cc1cc(O)cc2c1O[C@](C)(CCC(=O)O)CC2 | · | -2% | -3% | · | · | ·
O=C1c2ccccc2C2=Nc3ccccc3SC(c3cccc(F)c3)C12 (stereo unspecified) | -10% | 16µM* | 16µM* | ? | -7 | 37%
Cc1cc(NC(=O)c2cc(-c3ccc(Br)cc3)on2)nn1Cc1ccc(Cl)cc1 | · | -8% | -23% | · | · | ·
CCc1nc2c(OCc3ccc(C#N)cc3)cccn2c1N(C)C(=O)c1ccco1 | · | -21% | 1% | · | -2 | ·
O=C(CSc1nnc2ncccn12)Nc1cccc2ccccc12 | 10% | ? | -4% | ? | 15 | 37%
CCOC(=O)c1sc2ccc(S(=O)(=O)N3CC(C)CC(C)C3)cc2c1N (stereo unspecified) | -1% | 13µM* | ? | 7% | 18 | ?
S=C(N/N=C/c1ccccc1Cl)Nc1ccccc1 | 0% | ? | 16µM* | 11µM* | 12 | 0.71µM*
O=C(NC1CCCCCC1)C1CCC(CNS(=O)(=O)c2ccc(Br)s2)CC1 (stereo unspecified) | ? | ? | -6% | 1% | 23 | ?
CSCC[C@H](NC(=O)[C@H](CC(C)C)N1CCC(NC(=O)[C@@H](NC(=O)[C@H](Cc2ccccc2)NC(=O)[C@H](CO)NC(=O)[C@H](CC(=O)O)NC(=O)[C@@H](N)CCCCN)C(C)C)C1=O)C(N)=O (stereo partly specified) | 6% | · | · | · | · | -2%
CC(C)(C)CNC(=O)C1(C)CCN1C(=O)Cc1ccc(C(C)(C)C)cc1 (stereo unspecified) | · | ? | ? | · | -1 | ·
CNC(=O)C(=O)Nc1ccc2c(c1)N(S(=O)(=O)c1cccs1)CCC2 | · | ? | ? | 13% | 0 | ·
COc1ccc(Cl)cc1S(=O)(=O)NCc1nc2nc(C)cc(C)n2n1 | 1% | -13% | 20% | 0% | -7 | -31%
C/C(N)=C(/C#N)C(=O)CSc1nc2ccccc2c(=O)n1Cc1ccc(C)cc1 | 4µM* | ? | -29% | ? | -12 | 2.5µM*
COc1ccc(CCNC(=O)CN(c2cc(C(F)(F)F)ccc2Cl)S(C)(=O)=O)cc1 | · | ? | 5% | · | · | ·
CN(NC(=O)c1cccc(Cl)c1)c1nc(-c2ccccc2)nnc1C(F)(F)F | -5% | 12µM* | 18µM* | ? | 19 | 13%
CCC(NC(=S)NC1CCCCC1)c1ccc(C)cc1 (stereo unspecified) | 5µM* | · | · | -27% | · | 2.8µM*
Cc1ccc2[nH]c(O)c(N=Nc3ccccc3C)c2c1 | -4% | ? | ? | 13% | 54 | -23%
Nc1ncccc1OCc1ccc(Cl)c(Cl)c1 | ? | 26µM* | ? | ? | ? | -1%
CCOc1ccccc1OCC(=O)OCC(=O)c1c(N)n(CC(C)C)c(=O)n(C)c1=O | · | 18µM* | ? | ? | 6 | ·
COc1ccc(C(=O)Nc2nnc(C3=COCCO3)o2)cc1OC | 1.8µM* | -10% | -11% | 4% | i | 1.6µM*
CC(=O)Nc1ccc(C(=O)N/N=C/c2cc(Br)cc(Br)c2O)cc1 | -25% | 10µM* | 12µM* | ? | 126 | 5µM*
SMILES | VP16 counter | TDP1 cell noCPT | DT40 TDP1 CPT | ELG1 repair inh | IL1B secr inh | RORg inh
O=C(NC(Cc1ccccc1)C(=O)NCCc1ccccn1)c1ccccc1 (stereo unspecified) | -12% | -23% | -1% | -1% | 14 | 17%
COC(=O)c1ccc(Cl)c(NC(=O)CN(c2ccccc2)S(=O)(=O)c2ccc(OC)cc2)c1 | -9% | 16µM* | ? | ? | 12 | ?
N=c1c2c(n(Cc3ccccc3)c3c1CCC3)CCC2 | ? | 0.58µM* | 1.6µM* | 2.9µM* | -28 | 13%
CCn1c(C)nc2cc(C(=O)NNC(=O)c3ccc(C)cc3)ccc21 | · | -23% | -3% | ? | 10 | ·
COc1ccc(C(=O)C2C(=O)C(=O)N(Cc3ccco3)C2c2cccs2)cc1 (stereo unspecified) | · | -12% | -26% | · | · | ·
CC(NC(=O)C1CCN(C(=O)c2cccs2)CC1)c1ccc(S(N)(=O)=O)cc1 (stereo unspecified) | · | 11% | 1% | 13% | 9 | ·
C(=N\Nc1nc(N2CCOCC2)nc(N2CCOCC2)n1)/c1cccnc1 | 0%[0.365 µM] | -11% | 0% | 1% | 18 | 3%
Cc1cc(C)nc(-n2nc(C)cc2NC(=O)c2cccc(S(=O)(=O)N3CCOCC3)c2)n1 | 4% | 21µM* | ? | -16% | -8 | ?
O=[N+]([O-])c1cccc(-c2nnc3ccc4ccccc4n23)c1 | 2% | 13µM* | 16µM* | ? | 15 | -28%
CC[C@H](C)[C@H](NC(=O)[C@H](Cc1ccc(O)cc1)NC(=O)[C@H](Cc1cnc[nH]1)NC(=O)[C@H](CCCNC(=N)N)NC(=O)[C@H](CC(C)C)NC(=O)[C@H](C)NC(=O)[C@H](CO)NC(=O)[C@H](Cc1ccc(O)cc1)NC(=O)[C@H](Cc1ccc(O)cc1)NC(=O)[C@H](CCCNC(=N)N)NC(=O)[C@H](C)NC(=O)[C@H](CCSC)NC(=O)[C@H](CC(=O)O)NC(=O)[C@H](CCC(=O)O)NC(=O)[C@H](C)NC(=O)[C@@H]1CCCN1C(=O)[C@H](C)NC(=O)[C@H](CC(=O)O)NC(=O)[C@H](CCC(=O)O)NC(=O)CNC(=O)[C@@H]1CCCN1C(=O)[C@H](CC(N)=O)NC(=O)[C@H](CC(=O)O)NC(=O)[C@@H]1CCCN1C(=O)[C@H](CCCCN)NC(=O)[C@H](CO)NC(=O)[C@@H]1CCCN1C(=O)[C@@H](N)Cc1ccc(O)cc1)C(=O)N[C@@H](CC(N)=O)C(=O)N[C@@H](CC(C)C)C(=O)N[C@H](C(=O)N[C@H](C(=O)N[C@@H](CCCNC(=N)N)C(=O)N[C@@H](CCC(N)=O)C(=O)N[C@@H](CCCNC(=N)N)C(=O)N[C@@H](Cc1ccc(O)cc1)C(N)=O)[C@@H](C)O)[C@@H](C)CC | 1% | · | · | · | · | 18%
CSCCC(NC(=O)COc1ccccc1)C(=O)N1CCCC(C)C1 (stereo unspecified) | 12% | -12% | -24% | 16% | -17 | 6%
O=C(NCc1ccccn1)c1nc(Cn2cc([N+](=O)[O-])cn2)no1 | -2% | -10% | 2% | 7% | -4 | -23%
CC(C)CCNc1nc(Nc2ccccc2)c2cnn(C)c2n1 | · | 23µM* | 23µM* | · | · | ·
CCOC(=O)/C=C1\Nc2ccccc2OC1=O | 12% | 10µM* | 8.2µM* | 1% | 5 | -38%
Cc1nn(-c2ccccc2)c(C)c1NC(=O)COc1ccc([N+](=O)[O-])cc1 | · | 15µM* | ? | ? | -17 | ·
O=S(=O)(Nc1cccnc1)c1cccc(C(F)(F)F)c1 | -7% | -13% | -9% | -9% | -4 | -9%
CN(c1ccccc1)S(=O)(=O)c1cccc(NC(=O)Cn2cnc3c2c(=O)n(C)c(=O)n3C)c1 | -6% | 16µM* | 23µM* | ? | 8 | ?
